In PubChem BioAssay AID651820 (National Center for Advancing Translational Sciences (NCATS), 2012):
Hit rate of the full screen: of about 340,000 compounds, about 12,000 (3.5%) were called active. Entries that show only a call come without a potency. Not shown: some 18% with an inconclusive outcome. The call rests on the fitted dose curve; in most records, active means well fitted inhibition curve with a large enough effect; inconclusive means small, poorly fitted or top-dose-only effect, or another doubt; inactive means no such curve, though single readings can be large or run the other way. Many of the other results were omitted from the sample, so actives are more common in it than they were.

Assay: qHTS Assay for Inhibitors of Hepatitis C Virus (HCV)
Details: Huh7.5.1 HCVcc-Cre infection, luciferase reporter, 44 h; series mostly up to 41.8 µM
Summary of the method: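 Cells seeded at 1,000/well and cultured 4 h, then compounds added followed by HCVcc-Cre virus (~0.5 moi). After 44 h further culture, luciferase substrate was added, plates held 15 min at room temperature, and luminescence read for 15 sec.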
Potency means the concentration at half of the fitted maximal effect.

Q: Which Potency does the source give for `CCCCN(C(=O)C1CCC1)c1c(N)n(Cc2ccccc2)c(=O)[nH]c1=O` here?
A: The Potency was “inactive”.

Q: With `N#CC(Cc1cc2ccccc2n1S(=O)(=O)c1ccccc1)OCc1ccccc1` (stereo unspecified) as the compound, how does the Potency read?
A: The Potency was “inactive”.

Q: Which Potency does the source give for `CC1CCCN(C(=O)c2cc(-c3ccco3)nc3ccccc23)C1` (stereo unspecified) here?
A: The Potency was “inactive”.

Q: Which Potency does the source give for `Cc1ccc(S(=O)(=O)c2cc3c(=O)n4cccc(C)c4nc3n(CCc3ccccc3)c2=N)cc1C` here?
A: The Potency was “inactive”.

Q: With `CCOc1ccc(-n2c(SCC(=O)Nc3ccc(OC)cc3)nc3sc4c(c3c2=O)CCN(C)C4)cc1` as the compound, how does the Potency read?
A: The Potency was 11.2 µM (active).

Q: For `CCCCN(C(=O)c1cccc(N2C(=O)c3ccccc3C2=O)c1)c1c(N)n(CCCC)c(=O)[nH]c1=O`, which Potency is on record?
A: Its Potency is “inactive”.

Q: Which Potency does the source give for `CCOc1cc(C(=S)N2CCOCC2)ccc1OS(=O)(=O)c1ccc(Br)cc1` here?
A: The Potency was 10 µM (active).

Q: With `CC(C#N)OC(=O)c1cccnc1SCC(=O)Nc1ccc2c(c1)OCO2` (stereo unspecified) as the compound, how does the Potency read?
A: The Potency was “inactive”.

Q: For `COc1ccc2c(C)cc3nnnn3c2c1`, which Potency is on record?
A: Its Potency is “inactive”.

Q: With `Cc1nc(-c2ccc(F)cc2)c(CC(=O)Nc2cccc(S(=O)(=O)N3CCOCC3)c2)s1` as the compound, how does the Potency read?
A: Its Potency is “inactive”.

Q: For `CCCOc1ccc(C2=CSC3=NCCN23)cc1Cl`, which Potency is on record?
A: The Potency was 11.2 µM (active).

Q: With `CCOC(=O)c1nc(Nc2ccc(C(=O)OC)cc2)c2ccccc2n1` as the compound, how does the Potency read?
A: Its Potency is “inactive”.

Q: With `COc1cc(OC)nc(S(C)(=O)=O)n1` as the compound, how does the Potency read?
A: Its Potency is “inactive”.

Q: With `C/C(=N\Nc1ccccc1)c1cccs1` as the compound, how does the Potency read?
A: Its Potency is “inactive”.

Q: Which Potency does the source give for `CCOc1ccc(C(CC(=O)O)NC(=O)Cc2ccccc2)cc1OC` (stereo unspecified) here?
A: Its Potency is “inactive”.

Q: For `O=C(NNc1c2ccccc2nc2ccccc12)c1cc2ccccc2cc1O`, which Potency is on record?
A: Its Potency is 2.82 µM (active).

Q: For `CC(C)=C(NC(=O)c1ccccc1)C(=O)N/N=C(\C)c1ccccc1O`, which Potency is on record?
A: Its Potency is “inactive”.

Q: Which Potency does the source give for `CCCCn1c(SCC(=O)N2CCCC2=O)nc2cc(S(N)(=O)=O)ccc21` here?
A: The Potency was “inactive”.

Q: Which Potency does the source give for `Clc1ncn(CCOc2ccccc2)c1Cl` here?
A: Its Potency is “inactive”.

Q: For `CCCc1nc2ccccc2c(C(=O)OCc2nnc(-c3cc(OC)c(OC)c(OC)c3)o2)c1CC`, which Potency is on record?
A: The Potency was 2.82 µM (active).

Q: Which Potency does the source give for `CCOc1ccc(CCNC(=O)CN2C(=O)NC3(CCc4ccccc43)C2=O)cc1OCC` (stereo unspecified) here?
A: Its Potency is “inactive”.

Q: With `O=C(c1cccnc1)N(Cc1ccccc1)C(=O)c1cccnc1` as the compound, how does the Potency read?
A: Its Potency is “inactive”.

Q: For `CC(OC(=O)Cc1ccc(F)cc1)C(=O)N1CCc2ccccc21` (stereo unspecified), which Potency is on record?
A: Its Potency is “inactive”.

Q: For `O=C(Nc1nc2ccc([N+](=O)[O-])cc2s1)c1ccncc1`, which Potency is on record?
A: Its Potency is “inactive”.

Q: For `NC(=O)C1CCN(C(=O)c2cc(S(=O)(=O)N3CCN(c4ccccc4)CC3)ccc2Cl)CC1`, which Potency is on record?
A: The Potency was “inactive”.

Q: With `CC(=O)c1c(C)[nH]c(C(=O)OCC(=O)Nc2cc(S(=O)(=O)N3CCCCC3)ccc2C)c1C` as the compound, how does the Potency read?
A: The Potency was “inactive”.

Q: With `CC(=O)c1c(C)[nH]c(C(=O)COC(=O)c2cccs2)c1C` as the compound, how does the Potency read?
A: Its Potency is “inactive”.

Q: For `N#CCC(=O)Nc1ccc(C(=O)OCC(=O)Nc2sc3c(c2C#N)CCCC3)cc1`, which Potency is on record?
A: The Potency was “inactive”.

Q: With `Cc1cccc(C(=O)OCC(=O)Nc2sc3c(c2C#N)CCC3)c1` as the compound, how does the Potency read?
A: Its Potency is “inactive”.

Q: Which Potency does the source give for `CC(=O)c1c(C)[nH]c(C(=O)OCC(=O)NCCC(C)C)c1C` here?
A: The Potency was 11.2 µM (active).

Q: For `CC(=O)c1c(C)[nH]c(C(=O)OCC(=O)Nc2sc3c(c2C#N)CCCC3)c1C`, which Potency is on record?
A: The Potency was 12.6 µM (active).
